Sampled rows, rich in hits. Any-hit rate of the full collection: about 2.4%.
LT uptake inh = anthrax lethal toxin internalization inhibition; Cells, anthrax lethal toxin internalization, FRET ratio (460/530); Potency, µM (doses to about 40 µM), for inactives: top-dose activity change, negative = inhibition, usual class: inhibitors; 0.67% of 70,000 active; note: % is set by controls: 0 for no effect and ±100 for the full control effect; nearly all actives have a fitted effect of over 50% in size
AmpC det inh = inhibitors of E. coli AmpC beta-lactamase with detergent. purified AmpC, nitrocefin hydrolysis with detergent. Potency, µM (titrated, usually from 28.7 µM), inactives show top-dose activity change, negative = inhibition. 0.09% of 71,000 active. AID 584; active = well fitted curve in the direction sought with a large enough effect; inconclusive = small, poorly fitted or top-dose-only effect; note: % is set by controls: 0 for no effect and ±100 for the full control effect
Target sequence (P00811 whole entry, looked up): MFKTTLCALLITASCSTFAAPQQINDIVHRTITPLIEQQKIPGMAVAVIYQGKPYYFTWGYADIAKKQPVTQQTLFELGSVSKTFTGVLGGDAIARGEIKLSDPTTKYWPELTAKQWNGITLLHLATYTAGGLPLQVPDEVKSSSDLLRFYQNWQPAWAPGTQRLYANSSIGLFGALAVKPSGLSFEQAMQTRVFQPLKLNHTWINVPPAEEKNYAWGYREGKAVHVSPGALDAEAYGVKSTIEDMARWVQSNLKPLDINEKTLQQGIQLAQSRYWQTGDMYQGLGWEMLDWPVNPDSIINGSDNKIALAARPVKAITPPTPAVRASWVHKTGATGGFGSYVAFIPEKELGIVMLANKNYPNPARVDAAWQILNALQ
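E. coli AmpC (5.3 nM) in 20 mM phosphate pH 7.0 with 0.01% Triton X-100, preincubated 15 min RT with compound; nitrocefin (2 uL of 800 uM stock) hydrolysis followed by 480 nm absorbance every 20 s over 4 min.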
AmpC inh no det = inhibitors of E. coli AmpC beta-lactamase without detergent; P00811; AmpC nitrocefin hydrolysis, absorbance 480 nm, no detergent; Potency, µM (titrated, usually from 28.7 µM), without a hit: top-dose activity change, negative = inhibition; 1.8% of 71,000 active; AID 585; note: % of control where 0% means no effect
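AmpC in 20 mM phosphate buffer pH 7.0 was preincubated 15 min at room temperature with compounds. Nitrocefin (800 uM stock) was then added and hydrolysis followed at 480 nm every 20 s for 4 min.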
Prx2 Sm inh = Schistosoma mansoni Prx2 inhibition; S. mansoni Prx2 activity coupled to TGR/GSH (TGR is thioredoxin glutathione reductase), NADPH fluorescence loss, qHTS; Potency, µM; 0.07% of 65,000 active; AID 448
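Purified S. mansoni TGR and Prx2 in pH 7.4 phosphate buffer with EDTA and Tween-20 were preincubated with compounds for 15 min. Further NADPH/GSH was added, then a 2.5 mM H2O2 aliquot initiated turnover, followed kinetically by NADPH fluorescence.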
The depositor's hits bear a star; ? = inconclusive; · = not tested or not shown; ! = a repeat was not active; [ ] = remark or other dose. Unless noted, calls come from the whole dose curve. Potency is the fitted concentration of half-maximal effect.

SMILES	LT uptake inh	AmpC det inh	AmpC inh no det	Prx2 Sm inh
COC(=O)CS(=O)(=O)c1nnc([C@H](Cc2ccccc2)NC(=O)OC(C)(C)C)o1	·	3.98µM*	?	?
CCCS(=O)(=O)N1CCCC(C(=O)NCCCN2CCN(c3ccccc3F)CC2)C1 (stereo unspecified)	-0.6%	-3.7%	45.2%	>57
O=[N+]([O-])/C=C/c1ccccc1	3.98µM*	16.2%	-12.2%	·
Cc1c(NC(=O)c2noc3c2CCc2ccccc2-3)c(=O)n(-c2ccccc2)n1C	-14.2%	10.2%	3.98µM*[single pt active]	>57
CC1CCCCN1CCNC(=O)c1cnn2ccccc12 (stereo unspecified)	-9.4%	13.9%	3.16µM*[single pt active]	·
Cc1cc(C)n(-c2ccc(C(=O)OCC(=O)c3ccc(Br)s3)cc2)n1	-8.6%	2.0%	12.6µM*[single pt active]	>57
Nc1ccc(O)c(-c2nc3ccccc3s2)c1	?	7.0%	0.398µM*	>57
COc1ccc(S(=O)(=O)Cc2ccc(C(=O)NCc3ccco3)o2)cc1	-9.1%	8.3%	3.98µM*[single pt active]	>57
Cn1c(C(=O)N2CCCC2)cc2c(=O)n(C)c3ccccc3c21	1.9%	11.5%	11.1%	>57
COC1=C[C@H]2[C@@H]3Cc4ccc(OC)c(O)c4[C@@]2(CCN3C)CC1=O	?	0.7%	-6.0%	>57
CC1CCCCC1NC(=O)CC1Oc2ccccc2NC1=O (stereo unspecified)	-7.6%	15.5%	3.98µM*[single pt active]	>57
COc1ccc(CNc2ccnc(-c3cccc(C#N)c3)n2)c(OC)c1	?	-4.3%	50.1%	>57
CCOc1ccc(-n2c(Cc3cc(=O)[nH]c(=O)[nH]3)nnc2SCc2cccnc2)cc1	-8.5%	12.2%	3.98µM*[single pt active]	>57
O=C(O)CC[C@@H](NC(=O)c1ccccc1C(=O)O)C(=O)O	7.8%	-5.1%	12.4%	>57
c1cc(CN2CCCCC2)cc(OCCCNc2nc3ccccc3s2)c1	25.1µM*!	-0.5%	74.5%	>57
N[C@@H](Cn1cc(I)c(=O)n(Cc2ccc(C(=O)O)cc2)c1=O)C(=O)O	?	-4.4%	4.5%	>57
CC1=CC(=O)CC(C)(C)[C@@]1(O)/C=C\C(C)=C\C(=O)O	?	-0.8%	4.2%	>57
Cc1cc(Nc2ccccc2)nc(-c2ccccc2O)n1	12.6µM*	-2.5%	2.6%	>57
O=C(CN1CCN(c2ccc(F)cc2)CC1)Nc1nnc(-c2ccccc2)s1	1.2%	0.4%	15.8µM*[single pt active]	>57
COc1ccc(N(CC(=O)N2CC=C(c3ccccc3)CC2)S(=O)(=O)c2c(C)noc2C)cc1	?	13.4%	3.98µM*[single pt active]	>57
O=C(Cn1ncc2c(=O)oc3ccccc3c21)N1CCCc2ccccc21	-4.2%	-1.5%	14.8%	>57
CCOC(=O)C1CCN(C(=O)CN(c2ccc(OC)cc2)S(=O)(=O)c2c(C)noc2C)CC1	1.5%	4.8%	102.2%	>57
O=C(NCc1ccc2c(c1)OCO2)c1ccc(NS(=O)(=O)c2ccc3c(c2)OCCO3)cc1	-9.5%	-1.9%	10µM*	>57
CCCCNC(=O)c1ccc(CS(=O)(=O)c2ccc(OC)cc2)o1	-5.9%	10.9%	3.98µM*[single pt active]	>57
COc1ccc(-c2nc3cnc(N4CCN(C)CC4)nc3n(C)c2=O)cc1	?	0.2%	78.4%	>57
SMILES	LT uptake inh	AmpC det inh	AmpC inh no det	Prx2 Sm inh
O=C(Cn1cc2c(n1)CCCC2)Nc1ccccc1Br	-18.6%	10.7%	3.98µM*[single pt active]	>57
CN1CCc2c(sc3c2C(=O)NC(c2ccco2)N3)C1 (stereo unspecified)	?	22.0%	8.9%	>57
O=C(c1cccc(F)c1)N1CCC2(CC1)CN(c1ccccn1)C2	10.7%	6.3%	48.0%	>57
Cc1nc2ccccc2c2oc(C(=O)NCCN3CCCCC3C)cc12 (stereo unspecified)	7.94µM*	1.3%	4.2%	>57
O=C1C2CC=CCC2C(=O)N1SC(Cl)(Cl)Cl (stereo unspecified)	3.16µM*	-3.5%	?	·
O=C(C1=C(O)C(=O)N(Cc2ccccc2)C1c1ccncc1)c1ccco1 (stereo unspecified)	1.0%	-2.3%	-0.2%	>57
COc1ccc(S(=O)(=O)n2nc(-c3cc(OC)c(OC)c(OC)c3)cc2N)cc1OC	16.3%	6.1%	129.7%	>57
CCCSc1nc(C)cc(=O)[nH]1	-15.1%	-2.8%	-13.5%	>57
COc1ccc(NC(=O)Nc2nnc(N3CCCCC3C)s2)cc1OC (stereo unspecified)	4.5%	18.5%	3.98µM*[single pt active]	·
COc1ccc2ccccc2c1C1CC(=O)N2CN(Cc3ccco3)CSC2=C1C#N (stereo unspecified)	?	0.5%	3.98µM*[single pt active]	>57
C#CCCCO/N=C1/C[C@@H](O)[C@@H](O)[C@@H]2[C@@H]3C(=O)N([C@@H](C)c4ccccc4)C(=O)[C@H]3CC[C@@H]12	-6.7%[8 µM]	·	·	·

Screening results (PubChem BioAssay)
